# Compound activity deposited in PubChem BioAssay by Pan Lab, Icahn School of Medicine at Mount Sinai.
# ROC1-CUL1 inh = inhibitors of human ROC1-CUL1 ubiquitin ligase activity. AID 1347404. inhibition, % at 10 µM. in vitro K48 di-Ub FRET, acceptor:donor ratio, 45 min. P62877+Q13616. hit rate 0.6% among 140,000; in the data active = inhibition above about 25%
# * hit, by the source's call. The entries come from a sample that favours hits as a whole.
SMILES,ROC1-CUL1 inh
O=S(=O)(Nc1ccc(Cl)c(C(F)(F)F)c1)c1ccc(Br)s1,-3.0
N#CC1C(=N)OC2=C(CCC/C2=C\c2ccccc2)C1c1ccccc1 (stereo not given),6.2
CCOC(=O)c1c(-n2c(C)cc(/C=C3\C(=O)NC(=S)N(c4ccccc4)C3=O)c2C)sc2c1CCCC2,49.1*
COc1cc(CNc2ccc(N3CCCC3)cc2)cc(Cl)c1OCc1ccc(F)cc1,-12.1
CC(C)CCNC(=O)/C=C/c1ccc(Cl)c(Cl)c1,-3.0
O=c1[nH]nnc2c1sc1nc3c(c(-c4ccc(Cl)cc4)c12)CCCC3,2.9
O=C(NC(=S)Nc1nccs1)C1CC1,-2.8
C=CCn1nnc(NC(=O)CCCC)n1,0.2
CC(C)C1=NN2C(=N)/C(=C/c3ccc(-c4cc(Cl)cc(Cl)c4)o3)C(=O)N=C2S1,-0.6
c1ccc(-c2cc(N3CCCCC3)ncn2)cc1,-4.3
CCOC(=O)c1ccc(N=C2NC(=O)/C(=C\c3cc(Br)ccc3OCC(=O)Nc3ccccc3OC)S2)cc1,0.8
COc1cc(/C=C2\C(=O)NC(=O)N(c3cc(C)cc(C)c3)C2=O)cc(Br)c1O,6.9
CCN1C(=O)S/C(=C/c2ccc(-c3cccc(C(=O)O)c3C)o2)C1=O,9.8
CCOc1cccc(CNc2ccc(O)cc2)c1OCc1ccccc1,97.0*
CCOc1cc(CNCc2cccs2)cc(Br)c1OC,-8.3
COc1cc(/C=C2\C(=O)NN(c3ccc(C)cc3)C2=O)cc([N+](=O)[O-])c1O,5.9
COc1cc(/C=C2\C(=O)NC(=S)N(c3ccccc3F)C2=O)c(Br)cc1O,10.6
COc1cc(/C=C2/C(=O)NN(c3ccc(C)c(C)c3)C2=O)cc(Br)c1OC(C)=O,30.6*
CC(C)(O)C(=O)/C=C/c1ccccc1,13.0
CCN(CC1CCN(C2CCN(C)CC2)CC1)C(=O)c1cc(C)[nH]n1,25.8*
Cc1cccc(CN2CCCC(O)(CN(C)C(C)C)C2=O)c1 (stereo not given),-6.9
CC1=NN(c2ccc(C)cc2)C(O)C1 (stereo not given),75.0*
Cc1ccccc1NC(=O)c1ccc([N+](=O)[O-])cc1Cl,2.3
CC(C)S(=O)(=O)c1ncc(CN2CCC(C(N)=O)CC2)n1CCc1ccccc1,-0.2
COc1ccc2c(Cl)c(C(=O)NNC(=O)c3ccc(NC(=O)c4ccccc4C)cc3)sc2c1,7.0
SMILES,ROC1-CUL1 inh
CCOC(=O)C1C(C)=NC(SCC(=O)c2ccc(OC)cc2)=C(C#N)C1c1ccc(C(=O)OC)cc1 (stereo not given),0.4
Cc1ccc(N2C(=O)/C(=C/c3ccc(Br)cc3)C(=O)N(c3ccccc3)C2=S)cc1,-3.1
CC1=C(C(=O)OC2CCCC2)C(c2ccccc2F)CC(=O)N1 (stereo not given),2.7
N#Cc1c(-c2cccc(Cl)c2)c(C#N)c2nc3ccccc3n2c1N,2.3
O=C1NN(c2ccc(Cl)cc2)C(=O)/C1=C\c1ccc(F)cc1,38.5*
Cc1cc(C=C2C(=O)c3ccccc3C2=O)c(C)n1-c1ccc2c(c1)OCO2,2.4
Oc1cc(-n2cccn2)c(O)c2ccccc12,42.1*
CCCc1nn2c(N)c(C=C3C=C(Br)C=CC3=O)c(=O)nc2s1,-3.3
O=C(CSc1nc(-c2ccccc2)cs1)NC1=NN(c2ccccc2)C(=O)C1,-15.6
Fc1ccc(NCc2cc3c(cc2Br)OCO3)c(F)c1,-1.6
CC(=O)c1ccc2c(c1)C1C=CCC1C(c1cccc(Cl)c1Cl)N2 (stereo not given),2.2
CC(C)(C)c1ccc(/C=C/c2[nH]c(=O)[nH]c(=O)c2[N+](=O)[O-])cc1,99.1*
CN1C(=O)/C(=C/c2ccc(-c3ccc(C(=O)O)cc3)o2)SC1=Nc1ccc(C(=O)O)cc1,28.5*
O=C(Nc1ccccc1Cl)c1nnn(-c2ccccc2)c1-c1ccccc1,2.6
CC1(C)Oc2ccccc2C(=O)C1Br (stereo not given),10.2
COc1cc(NC(=O)CSc2nc(-c3ccc(C)cc3)nc3c2Cc2ccccc2O3)cc(OC)c1,5.0
COc1cc(/C=C2\C(=O)NN(c3ccccc3)C2=O)cc(OC)c1OC,-2.1
C=CCOCCN(CN1C(=O)C2CC=C(Cl)CC2C1=O)CN1C(=O)C2CC=C(Cl)CC2C1=O (stereo not given),2.6
N#CC1C(=N)Oc2cc(O)c(C=Nc3ccc(Cl)c(Cl)c3)cc2C1c1cccc(I)c1 (stereo not given),0.5
CCOC(=O)C1=C(c2ccccc2)N=c2s/c(=C\c3ccncc3)c(=O)n2C1c1cccc(OC)c1 (stereo not given),4.2
O=C(Nc1cc(Cl)ncn1)NC1(C(F)(F)F)Oc2ccccc2O1,0.6
O=c1c(Cl)cc(Cl)nn1-c1ccccc1,-7.5
NC(=O)c1sc2nnc(-c3ccco3)c(-c3ccco3)c2c1N,-6.9
O=C(O)c1cccc(-n2cccc2/C=C2\SC(=O)N(Cc3ccccc3F)C2=O)c1,8.2
Cc1cc(C)c(NC(=O)CSc2nnc(-c3ccc(Cl)c(Cl)c3)n2C)c(C)c1,-3.5
SMILES,ROC1-CUL1 inh
CCN=C1CC=CC=C(C(=O)/C=C/c2ccc(C(F)(F)F)cc2)C1=O,-8.9
O=C(O)c1ccc(N2C(=O)/C(=C/c3ccc4c(c3)OCO4)SC2=S)cc1,26.1*
S=C(NN1CCOCC1)c1cn(N2CCOCC2)nn1,-1.0
CC(=Nc1cc([N+](=O)[O-])ccc1O)C1C(=O)N(c2nc3ccccc3s2)N=C1C(F)(F)F (stereo not given),-5.0
NCCNS(=O)(=O)c1cccc([N+](=O)[O-])c1,6.2
CCCCCC(=O)N1c2ccccc2C(C)(c2ccccc2)CC1(C)C (stereo not given),6.9
CCOc1cc(/C=C2/C(=O)NN(c3ccc(I)cc3)C2=O)cc(Br)c1OC(C)=O,65.8*
CC(=O)c1ccc2c(c1)C(=Cc1ccco1)c1cc(C(C)=O)ccc1-2,2.1
O=C1NN(c2ccc(Br)cc2)C(=O)/C1=C\c1ccc(O)cc1,1.6
CSc1nc2nc(C)c(C)nc2c(=O)n1C,-9.6
Cc1c(N2C(=O)/C(=C/c3ccc(Cl)cc3Cl)SC2=S)c(=O)n(-c2ccccc2)n1C,-2.3
O=C1C2=C/C(=C\N3CCCCC3)C(=O)N2c2ccccc21,74.9*
Cc1ccc(OCCCOc2ccc(Br)cc2/C=C2\C(=O)NN(c3ccccc3)C2=O)cc1,60.6*
O=[N+]([O-])c1cc(C=Nc2c(Cl)cc(Cl)c(N=Cc3cc([N+](=O)[O-])c(O)cc3O)c2Cl)c(O)cc1O,107.6*
CC(C)Oc1c(-c2ccco2)c(=O)c1=O,68.5*
CSc1ccc(C)cc1S(=O)(=O)O,11.2
CCN(CC)S(=O)(=O)c1ccc(NC(=O)Cc2ccc(OC)cc2)cc1,5.4
Cc1cccc(NC(=O)CN2CCCCCC2)c1C,-4.2
c1ccc(CSc2ncnc3scc(-c4ccccc4)c23)cc1,17.3
OCNc1nc2c3ccccc3nc(CCN3CCCCC3)n2n1,45.7*
COc1ccc(/C=C2/C(=N)N3N=C(C(F)(F)F)SC3=NC2=O)c(OC)c1OC,6.3
Cc1ccc(N2C(=O)/C(=C/c3ccc(N4CCN(C)CC4)o3)C(=O)NC2=S)cc1,-4.3
